Each structure is given as a SMILES string. Activity calls are given as the source filed them. Unless noted, the rule behind the calls is not given here.

Experiment [1] has as its system Wnt5a (protein binding on small-molecule microarray). Description: small molecules binding Wnt5a protein – biophysical, small-molecule microarray, 635/667 nm fluorescence, primary screen (AID 1142).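 Note: fluorescence read at 667 nm with signal to noise per printed feature.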 The settings on record: 635 nm fluorescence, higher = more signal.
Experiment [2] can be described thus: ATP-based viability of Huh7 replicon cells – cell-based, CellTiter-Glo luminescence, basal, 48 h, cytotoxicity control for HCV replication inhibitor project, primary screen (AID 1143).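 Note: Huh7 hepatoma cells carrying a hepatitis C replication reporter with no stimulus; test concentration not given here.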 The conditions noted are these: higher = more signal, called active from +8 up or from −8 down. (In general: In antiviral work, replicon cells carry a viral genome segment that copies itself.)

A short description of experiment [3]: Pseudomonas biofilm growth suppression – PAO1 strain, BacTiter-Glo luminescence, LB-PBS, primary screen (AID 1144). The conditions noted are these: P. aeruginosa PAO1 biofilm, 12 h, higher = more signal.
The nature of experiment [4]: basal CRE-LacZ reporter activity in PC12 – cell-based, unstimulated, primary screen (AID 1145). The conditions noted are these: no forskolin, luminescence, 4.5 h, higher = more signal, called active from +8 up or from −8 down.
The nature of experiment [5]: forskolin-driven CRE-LacZ activity in PC12 – cell-based, CRE-LacZ reporter, forskolin-stimulated, primary screen (AID 1146).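 Note: PC12 cells with 6xCRE LacZ reporter stimulated by forskolin 10 µM; beta-galactosidase reporter signal reflecting CREB driven transcription.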 The settings on record: luminescence, 4.5 h, higher = more signal, called active from +8 up or from −8 down.
In experiment [6] the target is Streptavidin (Streptomyces avidinii) (UniProt P22629). Briefly: compounds binding control protein streptavidin – biophysical, small-molecule microarray, 635/667 nm fluorescence, artefact control for SMM compound annotation, primary screen (AID 1147).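 Note: signal reflects streptavidin binding to arrayed compounds as a control protein.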 The settings on record: higher = more signal.
The nature of experiment [7]: probe aInhba binding on compound microarray – biochemical, small-molecule microarray, 635/667 nm fluorescence, primary screen (AID 1148).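 Note: score merges 667nm spot fluorescence with signal-to-noise for antibody binding to printed compounds.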 The conditions noted are these: higher = more signal.
Experiment [8] has as its target Torsin-1A (Homo sapiens) (UniProt O14656). Briefly: TOR1A wild-type binding on microarray – cell lysate, small-molecule microarray, lysate, 635/667 nm, primary screen (AID 1149). The settings on record: COS7 hTOR1A-WT lysate, 635 nm fluorescence, higher = more signal.
Experiment [9] has the same target. Briefly: torsin A mutant lysate binding on microarrays – cell lysate, small-molecule microarray, COS7 lysate, 635/667 nm fluorescence, primary screen (AID 1150).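 Note: score pools 667 nm emission and signal to noise measuring lysate protein binding.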 The settings on record: COS7 hTOR1A mutant lysate, 635 nm fluorescence, higher = more signal.
In experiment [10] the test system is Sonic hedgehog protein (Shh). Briefly: Sonic hedgehog microarray binding compounds – biochemical, small-molecule microarray, 635/667 nm fluorescence, primary screen (AID 1151).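 Note: Shh protein binding to compounds spotted on small-molecule microarray slides; score combines spot fluorescence intensity with signal-to-noise across triplicate slides.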 The settings on record: 635 nm fluorescence, higher = more signal.
The nature of experiment [11]: optical density shifts of acrAB sulA E. coli – strain DRC41, OD650, 48 h, E. coli filamentation inducer project, primary screen (AID 1152).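 Note: E. coli MC1000 strain DRC41 lacking acrAB efflux pump and sulA.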 The conditions noted are these: higher = more signal, called active from +8 up or from −8 down.
A short description of experiment [12]: probe aLefty1 binding on compound microarray – biochemical, small-molecule microarray, 635/667 nm fluorescence, primary screen (AID 1153).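 Note: score merges spot fluorescence with signal-to-noise ratio from the scanned slide images.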 The conditions noted are these: higher = more signal.
Experiment [13] is described as follows: plasmodial surface anion channel blockers, osmotic lysis – cell-based, P. falciparum Indochina, OD700, 1 h, primary screen (AID 1154). The conditions noted are these: P. falciparum Indochina infected RBC osmotic lysis, higher = more signal, called active from +8 up or from −8 down.
Experiment [14] can be described thus: plasmodial surface anion channel blockers, osmotic lysis – cell-based, P. falciparum Indochina, OD700, 2 h, primary screen (AID 1155).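 Note: lysis reports solute entry through the parasite surface anion channel PSAC.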 The conditions noted are these: P. falciparum Indochina infected erythrocytes, higher = more signal, called active from +8 up or from −8 down.
Experiment [15] in a line: changes in parasitized red cell lysis, either direction – P. falciparum Indochina, OD700, 3 h, PSAC antagonist project, primary screen (AID 1156). The settings on record: P. falciparum-infected erythrocytes, osmotic lysis, higher = more signal, called active from +8 up or from −8 down.
A short description of experiment [16]: plasmodial surface anion channel blockers, osmotic lysis – cell-based, P. falciparum Indochina, OD700, 18 h, primary screen (AID 1157). The settings on record: P. falciparum Indochina infected erythrocytes, osmotic lysis OD700, 18 h; higher = more signal, called active from +8 up or from −8 down.
Experiment [17] can be described thus: S6 kinase pathway phospho-S6 level changes – cell-based, A549, cytoblot, luminescence, serum-stimulated, primary screen (AID 1158).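 Note: serum-stimulated A549 lung adenocarcinoma cells; signal is phosphorylated S6 detected by cytoblot immunostaining with HRP secondary.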 The conditions noted are these: 5 h, higher = more signal.
Experiment [18] addresses NADPH oxidase 2 (Homo sapiens) (UniProt P04839). Briefly: compounds shifting NOX2 Amplex Red fluorescence – cell-based, HEK293-NOX2, PMA-stimulated, NOX inhibitor project, primary screen (AID 1159). Note: test concentration not given here. The conditions noted are these: 45 min, higher = more signal, called active from +8 up or from −8 down.
Experiment [19] has as its target NADPH oxidase 4 (Homo sapiens) (UniProt Q9NPH5). Briefly: compounds shifting NOX4 Amplex Red fluorescence – cell-based, HEK293-NOX4, tetracycline-induced, NOX inhibitor project, primary screen (AID 1160). The conditions noted are these: HEK293-NOX4, Amplex Red H2O2 fluorescence, 45 min; higher = more signal, called active from +8 up or from −8 down.
The target in experiment [20] is NADPH oxidase 5 (Homo sapiens) (UniProt Q96PH1). Briefly: compounds shifting NOX5 Amplex Red fluorescence – cell-based, HEK293-NOX5, NOX inhibitor project, primary screen (AID 1161). The settings on record: HEK293-NOX5, ionomycin, 45 min, higher = more signal.
Sequence of NADPH oxidase 5 (Homo sapiens) (Q96PH1 whole entry, looked up): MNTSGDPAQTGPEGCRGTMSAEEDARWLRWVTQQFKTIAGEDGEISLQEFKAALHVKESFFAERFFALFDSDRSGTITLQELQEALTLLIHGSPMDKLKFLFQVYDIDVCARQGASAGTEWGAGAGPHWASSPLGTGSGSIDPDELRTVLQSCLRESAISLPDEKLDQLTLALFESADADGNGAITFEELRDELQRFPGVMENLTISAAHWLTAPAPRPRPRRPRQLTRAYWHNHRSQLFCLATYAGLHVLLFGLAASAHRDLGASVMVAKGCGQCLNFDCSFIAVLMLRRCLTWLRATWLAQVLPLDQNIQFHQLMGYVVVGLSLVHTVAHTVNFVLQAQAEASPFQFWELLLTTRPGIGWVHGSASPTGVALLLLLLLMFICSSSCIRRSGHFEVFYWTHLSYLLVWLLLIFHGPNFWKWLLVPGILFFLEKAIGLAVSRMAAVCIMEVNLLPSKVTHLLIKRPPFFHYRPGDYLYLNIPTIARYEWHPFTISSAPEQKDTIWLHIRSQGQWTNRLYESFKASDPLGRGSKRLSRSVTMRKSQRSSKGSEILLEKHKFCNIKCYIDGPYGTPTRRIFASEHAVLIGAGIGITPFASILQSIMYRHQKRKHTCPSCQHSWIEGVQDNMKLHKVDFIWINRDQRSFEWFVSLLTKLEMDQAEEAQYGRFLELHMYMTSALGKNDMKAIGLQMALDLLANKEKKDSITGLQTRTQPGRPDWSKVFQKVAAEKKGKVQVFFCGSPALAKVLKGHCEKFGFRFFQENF

Sequence of NADPH oxidase 4 (Homo sapiens) (Q9NPH5 whole entry, looked up): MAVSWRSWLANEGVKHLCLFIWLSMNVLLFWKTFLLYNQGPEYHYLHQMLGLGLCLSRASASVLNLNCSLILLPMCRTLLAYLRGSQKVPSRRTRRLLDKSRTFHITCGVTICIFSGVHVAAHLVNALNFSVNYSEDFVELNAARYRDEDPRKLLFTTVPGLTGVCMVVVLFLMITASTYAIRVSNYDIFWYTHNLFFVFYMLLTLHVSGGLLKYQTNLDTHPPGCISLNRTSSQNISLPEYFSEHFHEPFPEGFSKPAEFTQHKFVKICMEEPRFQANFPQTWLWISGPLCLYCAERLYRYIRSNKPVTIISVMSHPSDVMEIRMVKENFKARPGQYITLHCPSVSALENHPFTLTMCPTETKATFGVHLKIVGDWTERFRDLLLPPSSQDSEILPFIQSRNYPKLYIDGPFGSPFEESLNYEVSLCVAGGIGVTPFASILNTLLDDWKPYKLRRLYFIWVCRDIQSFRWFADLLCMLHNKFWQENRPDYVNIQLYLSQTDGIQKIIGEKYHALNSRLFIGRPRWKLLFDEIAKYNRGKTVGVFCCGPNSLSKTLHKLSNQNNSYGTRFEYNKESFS
Sequence of NADPH oxidase 2 (Homo sapiens) (P04839 whole entry, looked up): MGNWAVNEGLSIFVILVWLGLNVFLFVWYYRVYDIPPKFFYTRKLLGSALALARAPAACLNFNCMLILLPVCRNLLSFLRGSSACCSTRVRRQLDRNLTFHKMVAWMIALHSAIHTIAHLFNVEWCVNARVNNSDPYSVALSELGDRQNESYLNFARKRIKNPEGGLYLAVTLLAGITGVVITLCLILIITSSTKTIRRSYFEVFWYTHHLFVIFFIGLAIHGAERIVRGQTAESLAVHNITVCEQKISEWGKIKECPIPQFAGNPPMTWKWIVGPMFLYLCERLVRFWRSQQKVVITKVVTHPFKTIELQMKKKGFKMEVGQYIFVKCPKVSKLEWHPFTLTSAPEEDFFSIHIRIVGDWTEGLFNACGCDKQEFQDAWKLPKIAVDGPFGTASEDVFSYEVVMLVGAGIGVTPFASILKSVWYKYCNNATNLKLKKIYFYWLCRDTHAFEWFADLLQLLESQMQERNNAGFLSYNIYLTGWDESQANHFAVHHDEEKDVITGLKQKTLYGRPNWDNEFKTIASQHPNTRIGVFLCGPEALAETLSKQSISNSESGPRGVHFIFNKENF
Sequence of Streptavidin (Streptomyces avidinii) (P22629 whole entry, looked up): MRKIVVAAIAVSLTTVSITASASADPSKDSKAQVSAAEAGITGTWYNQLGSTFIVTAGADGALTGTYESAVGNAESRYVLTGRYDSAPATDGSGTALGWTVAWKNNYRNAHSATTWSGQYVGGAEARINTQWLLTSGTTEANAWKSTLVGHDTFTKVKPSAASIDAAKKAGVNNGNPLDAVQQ
Sequence of Torsin-1A (Homo sapiens) (O14656 whole entry, looked up): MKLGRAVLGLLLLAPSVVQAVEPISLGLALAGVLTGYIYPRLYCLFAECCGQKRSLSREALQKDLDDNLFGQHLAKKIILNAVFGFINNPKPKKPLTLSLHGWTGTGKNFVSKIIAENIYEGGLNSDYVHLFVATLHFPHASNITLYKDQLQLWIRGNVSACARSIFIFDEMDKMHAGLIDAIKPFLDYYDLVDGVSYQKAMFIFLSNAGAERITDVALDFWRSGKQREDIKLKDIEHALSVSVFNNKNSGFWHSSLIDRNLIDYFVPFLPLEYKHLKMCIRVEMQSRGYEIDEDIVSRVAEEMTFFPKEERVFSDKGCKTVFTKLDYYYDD

With `COC(=O)CC=C[C@@H](C)[C@@H](C=NOC[C@@H](O)COCc1ccco1)NS(=O)(=O)c1ccc(C)cc1`, the composite z-score is 0.102 in [1]; -0.601 in [6]; -0.209 in experiment [7]; 1.11 in [8]; 1.24 in experiment [9]; 1.89 in [10]. The compound also registered a composite z-score in experiment [12] of -0.186. Further, the z-score in experiment [2] is 0.0032 (inactive); in experiment [3], 0.91 (inactive); in experiment [4], -0.715 (inactive); in experiment [5] it was -0.0491 (inactive); in experiment [11] it was 0.132 (inactive); in experiment [13] it was 1.25 (inactive). Further, the z-score in experiment [14] was 0.418 (inactive); in [15], 0.0934 (inactive); in experiment [16], 0.391 (inactive); in [17], -0.689; in [18], 0.017 (inactive); in experiment [19], -0.202 (inactive). The z-score in experiment [20] is -0.106.
For the compound `CCN1C(=O)[C@H]2[C@H]3[C@H](O)[C@H](O)CC(=NOC(C)CN4CCCc5nc(C)c(C)cc54)[C@@H]3CC[C@H]2C1=O` (stereo not given in full), the composite z-score in [1] is 0.223; in experiment [6] it was -0.0317; in experiment [7], 0.134; in [8] it was 0.46; in experiment [9], 0.456; in experiment [10], 0.906. For the same compound, the composite z-score in [12] was found to be 0.603. In addition, the z-score in experiment [2] is 0.433 (inactive); in experiment [3], 1.17 (inactive); in [4] it was -0.882 (inactive); in experiment [5] it was -0.271 (inactive); in experiment [11], 0.223 (inactive); in experiment [13] it was 1.25 (inactive). The z-score is 0.59 (inactive) in experiment [14]; -0.121 (inactive) in [15]; 0.588 (inactive) in [16]; -0.461 in experiment [17]; -1 (inactive) in experiment [18]; -0.772 (inactive) in experiment [19]. Further, the z-score in experiment [20] is -0.298.
For the compound `O=C(NN=C1C[C@@H](O)[C@@H](O)[C@@H]2[C@@H]3C(=O)N(Cc4ccccc4)C(=O)[C@@H]3CC[C@H]12)OCc1ccccc1`, the composite z-score was -0.014 in experiment [1]; -0.0198 in [6]; 0.0406 in experiment [7]; 0.726 in experiment [8]; 0.983 in [9]; 1.06 in experiment [10]. In [12], this compound registered a composite z-score of -0.279. Besides, the z-score is -0.575 (inactive) in experiment [2]; -0.281 (inactive) in experiment [3]; 0.0628 (inactive) in experiment [4]; 0.401 (inactive) in [5]; -0.202 (inactive) in experiment [11]; 0.464 (inactive) in experiment [13]. Besides, the z-score in [14] was -1.04 (inactive); in [15], -0.999 (inactive); in experiment [16], -1.46 (inactive); in [17], -0.276; in experiment [18] it was 1.49 (inactive); in experiment [19], 0.638 (inactive). Besides, in experiment [20], the z-score is -0.0528.
For `COCOc1ccc(Br)cc1C(=O)C=Cc1ccc2c(c1)OCO2`, the composite z-score is -0.18 in experiment [1]; -0.0743 in [6]; -0.182 in [7]; 0.61 in [8]; 0.281 in experiment [9]; 0.487 in experiment [10]. In experiment [12], this compound showed a composite z-score of -0.103. The z-score in experiment [2] was -3.9 (inactive); in [3], -1.46 (inactive); in experiment [4] it was 15.5 (active); in experiment [5], 5.69 (inactive); in experiment [11] it was 0.677 (inactive); in experiment [13], 8.25 (active). In addition, the z-score was -0.0749 (inactive) in experiment [14]; 0.365 (inactive) in [15]; -1.11 (inactive) in [16]; 0.835 in experiment [17]; 0.187 (inactive) in experiment [18]; 0.138 (inactive) in experiment [19]. In addition, in experiment [20], the z-score was -1.03.
For `COc1ccc(COC(=O)NN=C2C[C@@H](O)[C@@H](O)[C@@H]3[C@@H]4C(=O)N(c5cccc(Oc6ccccc6)c5)C(=O)[C@@H]4CC[C@H]23)cc1`, the composite z-score is -0.142 in [1]; 0.993 in [6]; -0.0375 in experiment [7]; -0.135 in [8]; -0.144 in experiment [9]; -1.44 in experiment [10]. Moreover, the composite z-score in [12] is 0.4. In addition, the z-score in experiment [2] is -3.56 (inactive); in experiment [3] it was 0.111 (inactive); in [4], -0.293 (inactive); in [5], 0.505 (inactive); in [11], 0.249 (inactive); in experiment [13] it was 3.48 (inactive). Also, the z-score in [14] is -0.469 (inactive); in experiment [15] it was 1.89 (inactive); in experiment [16] it was -2.15 (inactive); in experiment [17], 0.0187; in [18], -1.26 (inactive); in experiment [19], -1.6 (inactive). In experiment [20], the z-score is -1.49.
In the case of `COc1cccc([C@H]2Oc3ccc(OC)cc3C(=NOCC[C@@H]3C=C[C@H](OC(C)=O)[C@@H](COC(C)=O)O3)[C@@H]2O)c1`, the composite z-score in [1] is 0.0377; in [6] it was -0.112; in experiment [7], -0.154; in [8] it was 0.186; in experiment [9] it was 0.273; in experiment [10], 0.509. This compound registered a composite z-score in [12] of -0.18. Also, the z-score in experiment [2] is -0.0868 (inactive); in experiment [3] it was 1.43 (inactive); in experiment [4] it was 5.08 (inactive); in experiment [5], 0.497 (inactive); in experiment [11] it was -1.05 (inactive); in experiment [13], 1.16 (inactive). The z-score was 0.236 (inactive) in experiment [14]; -0.125 (inactive) in experiment [15]; 0.416 (inactive) in experiment [16]; -1.04 in experiment [17]; 0.511 (inactive) in experiment [18]; 1.03 (inactive) in experiment [19]. Moreover, the z-score in [20] was -0.14.
As to `O=C1C2=CC[C@H]3C(=O)N(C[C@@H]4CCCO4)C(=O)[C@H]3[C@H]2[C@H](O)[C@@H]2O[C@H]12`, the composite z-score in [1] is 0.487; in experiment [6], 0.19; in [7], -0.12; in [8] it was 0.863; in experiment [9] it was 0.511; in experiment [10] it was -0.331. Further, the composite z-score in experiment [12] is -0.0969. In addition, the z-score in experiment [2] was -4.97 (inactive); in experiment [3], 0.846 (inactive); in experiment [4], 0.0664 (inactive); in experiment [5], 21.2 (active); in experiment [11], 0.194 (inactive); in experiment [13], -0.303 (inactive). In addition, the z-score in experiment [14] is 0.59 (inactive); in [15], -0.2 (inactive); in [16] it was 0.108 (inactive); in experiment [17], 0.177; in experiment [18] it was -1.35 (inactive); in experiment [19], -0.219 (inactive). The z-score in experiment [20] is 0.271.
On to `CCOC(=O)[C@H](Cc1ccccc1)NC(=O)CCC1CC(OC(=O)NCc2cccc3ccccc23)CC2(CCCC(COC(=O)NCCc3ccc(Cl)cc3)O2)O1` (stereo not given in full), for which the composite z-score in [1] is 0.0449; in experiment [6], 0.998; in [7], -0.223; in experiment [8], -0.162; in experiment [9], 0.244; in [10], 0.932. Moreover, in experiment [12], the composite z-score stood at 0.539. In addition, the z-score is -2.69 (inactive) in experiment [2]; -1.39 (inactive) in experiment [3]; 0.563 (inactive) in experiment [4]; 0.0305 (inactive) in experiment [5]; -1.37 (inactive) in experiment [11]; 7.28 (inactive) in experiment [13]. For the same compound, the z-score in experiment [14] is 0.618 (inactive); in experiment [15] it was -0.552 (inactive); in experiment [16] it was -0.687 (inactive); in experiment [17], 0.335; in experiment [18], 0.694 (inactive); in [19], 0.92 (inactive). Further, the z-score in experiment [20] is 0.986.
